# Source: PubChem BioAssay
# In the library only some 27% were active in any assay of this set; here they are far more common.
# sEH inh – inhibitors of human soluble epoxide hydrolase. P34913. recombinant human sEH enzymatic activity assay. inhibition, % at 2 µM. 0.34% of 91,000 active. AID 707; in the data active means inhibition above about 80%
# Target sequence (P34913 whole entry, looked up): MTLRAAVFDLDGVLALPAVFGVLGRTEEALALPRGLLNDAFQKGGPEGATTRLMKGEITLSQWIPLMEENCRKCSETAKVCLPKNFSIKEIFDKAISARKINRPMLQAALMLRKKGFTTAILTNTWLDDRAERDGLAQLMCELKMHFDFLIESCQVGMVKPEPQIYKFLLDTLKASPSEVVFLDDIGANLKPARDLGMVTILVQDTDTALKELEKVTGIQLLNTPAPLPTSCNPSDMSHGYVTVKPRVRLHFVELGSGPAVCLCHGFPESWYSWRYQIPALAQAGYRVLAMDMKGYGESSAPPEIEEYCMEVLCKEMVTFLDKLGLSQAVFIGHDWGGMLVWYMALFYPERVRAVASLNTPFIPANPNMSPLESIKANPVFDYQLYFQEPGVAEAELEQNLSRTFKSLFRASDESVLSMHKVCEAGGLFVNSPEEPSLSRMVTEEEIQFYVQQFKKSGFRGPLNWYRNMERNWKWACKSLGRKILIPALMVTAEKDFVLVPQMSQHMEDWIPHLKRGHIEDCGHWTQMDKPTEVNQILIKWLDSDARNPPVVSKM
# CYP2C19 act – cytochrome P450 2C19 (human) activation | AID 1025 | activation factor at 5 µM | 96,000 tested, under 10 active | recombinant CYP2C19, luciferin-H EGE luminescence; active compounds read high; 0 = fully inhibited enzyme, 1 = untreated enzyme;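 active means activation factor of at least 2 at 5 µM in the primary screen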;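 further: 0 = wells with 2.5 mM tranylcypromine and 1 = vehicle-only wells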
# CYP2C19 inhib – human CYP2C19 inhibition | P33261 | CYP2C19 Supersomes, luciferin-H EGE luminescence, 30 min | inhibition, % at 5 µM | 21% of 96,000 active;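 active means CYP2C19 inhibition above a set limit at 5 µM in the primary screen, cut at about 50% in these data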;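 further: plate controls were negative control wells for no effect and 2.5 mM tranylcypromine positive control for full effect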
# CYP2C9 inh – human CYP2C9 inhibition | P11712 | AID 777 | CYP2C9 Supersomes, luciferin-H conversion, luminescence | inhibition, % at 5 µM | 20% of 96,000 active;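 active means blocking of liver enzyme CYP2C9 beyond about 50% at 5 µM, limit read from the data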
# sEH activator – soluble epoxide hydrolase (human) activation. P34913. purified human sEH enzymatic activity, activator screen. activation, % at 2 µM. 0.04% of 91,000 active; in the data active means activation above about 37%
# CYP2C9 activ – CYP2C9 (human) activation; recombinant CYP2C9, luciferin-H conversion, luminescence; active compounds read high; factor 1 = untreated enzyme, 0 = blocked; activation factor at 5 µM; 1.4% of 96,000 active;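 active means activation factor of 2 or more for CYP2C9 at a 5 µM dose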;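 further: 0 = sulfaphenazole-blocked wells and 1 = vehicle-only wells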
# * hit, by the source's call; / = not tested or not shown.
SMILES,sEH inh,CYP2C19 act,CYP2C19 inhib,CYP2C9 inh,sEH activator,CYP2C9 activ
c1ccc(Cn2nnnc2C(c2ccccc2)N2CCN(c3nc4ccccc4s3)CC2)cc1 (centres undefined),10.2,0.4,57.8*,64.7*,-10.5,0.4
CCOc1ccccc1NC(=O)CN(c1ccc(OC)cc1)S(=O)(=O)c1c(C)noc1C,/,0.1,88.8*,90.2*,/,0.1
O=C(CCCCn1c(=O)c2ccccc2n(Cc2ccc(Cl)cc2)c1=O)NCc1ccco1,12.8,0.8,17.6,30.5,-13.6,0.7
CC1CCC2(CC1)C(Nc1cccc(Cl)c1)=NC(=S)N2CC#N (centres undefined),7.5,/,/,/,-7.4,/
c1ccc(-n2ncc3c(NCc4ccco4)ncnc32)cc1,-8.5,0.5,50.1*,58.9*,11.2,0.4
Cc1cccc(NC(=O)CC2SC(=NC3CCCCC3)NC2=O)c1 (centres undefined),/,0.7,27.0,65.8*,/,0.3
Cc1ccc(NC(=O)CCCCCC2NC(=O)NC2C)cc1 (centres undefined),3.5,0.4,60.6*,-48.4,-4.6,1.5
COc1ccc(OC)c(NC(=O)COC(=O)c2ccc(-n3cnnn3)cc2)c1,-4.0,0.4,63.3*,21.4,3.4,0.8
CCOC(=O)c1sc(NC(=O)CSc2ccccn2)c(C#N)c1C,-11.7,1.1,-11.9,-7.7,17.4,1.1
COCCNC(=O)c1ccc(CS(=O)(=O)c2ccccc2)o1,5.8,1.1,-7.0,4.5,-5.2,1
Cc1ccnc(NS(=O)(=O)c2ccc(NS(=O)(=O)c3cccs3)cc2)n1,0.6,/,/,/,2.2,/
COc1ccc(-c2nsc3c(SCC(=O)Nc4cc(C)ccc4C)ncnc23)cc1,0.9,1.1,-10.3,8.7,-2.1,0.9
COc1cc(OC)c(-c2nc3cnccc3n2C)cc1OC,5.4,0.2,75.4*,35.3,-2.5,0.6
COc1cc2c(cc1NC(=O)CN(C)Cc1nc3ccccc3c(=O)[nH]1)oc1ccccc12,/,1.1,-13.9,22.4,/,0.8
Cc1ccc(CNC(=O)C(C)OC(=O)c2ccco2)cc1 (centres undefined),/,0.3,72.5*,55.0*,/,0.4
CC(C)c1ccc(NC(=O)CSc2nc3c(c(=O)[nH]2)CCC3)cc1,/,0.9,14.5,59.8*,/,0.4
CC(C)(C)c1ccccc1NC(=O)c1ccco1,-0.1,0.5,53.3*,32.0,3.0,0.7
COc1ccc(OC)c(N(CC(=O)NC2CC2)S(=O)(=O)c2ccc(C)cc2)c1,3.0,0.2,83.5*,79.9*,-4.8,0.2
Cc1ccc(NC(=O)NCCN2C(=O)C3C4C=CC(C4)C3C2=O)cc1 (centres undefined),/,0.1,90.7*,12.9,/,0.9
Cc1cc(C)c(NC(=O)CN2CCN3CCCC3C2)c(C)c1 (centres undefined),-4.9,1,-0.5,-10.5,3.2,1.1
O=C1Cc2cccc3cccc1c23,-14.8,1,2.1,-9.1,14.0,1.1
CCOC(=O)Nc1ccc(S(=O)(=O)Nc2nccc(C)n2)cc1,-3.6,1.1,-9.2,24.1,2.9,0.8
Cc1cccc2nc(C(F)(F)F)nc(=O)n12,-3.1,0.9,6.7,7.5,2.7,0.9
Cc1cc(C)nc(SCCn2c(N3CCC(C)CC3)nc3c2c(=O)n(C)c(=O)n3C)n1,/,1.1,-5.3,-8.0,/,1.1
CCOC(=O)c1c(C)[nH]c(C(=O)COC(=O)CN2C(=O)C3CCCCC3C2=O)c1C (centres undefined),8.8,0.6,37.4,25.9,-7.0,0.7
CC(C(=O)OCC(=O)Nc1ccc2c(c1)OCO2)N1C(=O)c2ccccc2C1=O (centres undefined),19.8,0.3,73.7*,68.3*,-18.2,0.3
c1ccc(Nc2nc3ccccc3o2)cc1,5.8,0.6,44.9,17.3,-4.9,0.8
CC1(C)NC(=O)N(CC(=O)OCC(=O)Nc2cccc(F)c2)C1=O,-6.2,0.5,49.1,38.6,5.2,0.6
